# The full list was thinned out, with hits kept by preference.
# KDM5B inh = KDM5B demethylase inhibition. Q9UGL1. KDM5B demethylase, FDH-coupled NADH fluorescence (FDH is formaldehyde dehydrogenase). Potency, µM (series often up to 57.7 µM), actives largely listed as inhibitors. 220,000 tested, 2.6% active. AID 1347165; active means well fitted inhibition curve with a large enough effect; further: 0% is about no effect; nearly all actives have a fitted effect of over 70% in size
# Target sequence (Q9UGL1 whole entry, looked up): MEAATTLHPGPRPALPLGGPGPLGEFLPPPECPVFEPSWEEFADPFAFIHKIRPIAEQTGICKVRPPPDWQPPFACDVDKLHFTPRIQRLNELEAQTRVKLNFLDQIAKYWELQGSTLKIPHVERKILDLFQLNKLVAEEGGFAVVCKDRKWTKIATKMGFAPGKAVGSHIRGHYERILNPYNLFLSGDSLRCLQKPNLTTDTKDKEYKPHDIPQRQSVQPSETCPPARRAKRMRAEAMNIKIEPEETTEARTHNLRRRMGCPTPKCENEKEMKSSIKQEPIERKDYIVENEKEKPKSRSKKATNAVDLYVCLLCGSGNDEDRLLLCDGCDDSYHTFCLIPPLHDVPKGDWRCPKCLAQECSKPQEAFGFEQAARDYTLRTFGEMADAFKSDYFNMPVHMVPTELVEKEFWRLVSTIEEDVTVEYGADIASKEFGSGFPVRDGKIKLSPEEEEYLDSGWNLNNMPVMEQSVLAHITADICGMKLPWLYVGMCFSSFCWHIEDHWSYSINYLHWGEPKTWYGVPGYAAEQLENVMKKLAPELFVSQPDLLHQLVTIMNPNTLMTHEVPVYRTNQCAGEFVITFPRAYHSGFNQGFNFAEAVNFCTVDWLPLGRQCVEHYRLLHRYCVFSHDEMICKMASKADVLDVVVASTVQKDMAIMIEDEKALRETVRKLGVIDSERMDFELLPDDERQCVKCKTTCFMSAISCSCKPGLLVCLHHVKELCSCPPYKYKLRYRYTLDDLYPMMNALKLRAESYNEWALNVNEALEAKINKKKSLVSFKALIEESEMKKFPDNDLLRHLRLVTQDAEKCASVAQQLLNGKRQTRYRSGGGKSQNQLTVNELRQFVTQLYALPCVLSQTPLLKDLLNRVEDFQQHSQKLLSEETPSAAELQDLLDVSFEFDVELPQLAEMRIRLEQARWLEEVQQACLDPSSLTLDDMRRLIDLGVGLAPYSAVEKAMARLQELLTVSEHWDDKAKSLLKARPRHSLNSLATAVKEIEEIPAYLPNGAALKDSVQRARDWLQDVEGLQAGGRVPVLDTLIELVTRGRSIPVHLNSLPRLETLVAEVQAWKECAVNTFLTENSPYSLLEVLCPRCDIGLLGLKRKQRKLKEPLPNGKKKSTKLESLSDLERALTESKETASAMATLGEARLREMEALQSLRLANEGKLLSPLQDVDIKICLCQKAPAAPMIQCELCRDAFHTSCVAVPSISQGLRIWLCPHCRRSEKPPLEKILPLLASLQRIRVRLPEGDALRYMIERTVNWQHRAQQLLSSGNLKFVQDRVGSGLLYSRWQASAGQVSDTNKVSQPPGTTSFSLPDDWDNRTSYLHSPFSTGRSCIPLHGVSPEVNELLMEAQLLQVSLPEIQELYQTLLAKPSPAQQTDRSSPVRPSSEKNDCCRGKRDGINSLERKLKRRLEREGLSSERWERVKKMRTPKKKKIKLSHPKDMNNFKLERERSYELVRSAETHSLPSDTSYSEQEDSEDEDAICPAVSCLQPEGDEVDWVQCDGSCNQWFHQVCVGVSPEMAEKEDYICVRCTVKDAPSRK
#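 Coupled FDH/NAD⁺ fluorescence readout. KDM5BΔAP 200 nM final; compound titration, 10 min RT preincubation; substrate mix 12.5 µM H3K4me3, 25 µM 2-OG, 50 µM Fe(II), 100 µM ascorbate, 0.25 mM NAD⁺, 0.25 U/mL FDH; ΔRFU over 30 min.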
# Active calls of the source: *; i = inactive. Potency means the concentration at half of the fitted maximal effect.
SMILES,KDM5B inh
CCCn1cc(-c2ccnc(NC3CCN(Cc4ccccn4)CC3)n2)c(C)n1,28.2µM*
COc1cccc(-c2ccnc3c(-c4ccc(F)cc4)c(C)nn23)c1,i
O=c1ncn(Cc2ccccc2)c2ccc(-c3ccc(F)cc3)nc12,35.5µM*
Cc1cccc(C(C)C)c1NC(=O)C(Sc1ccccc1)c1ccccc1 (centres undefined),i
COc1cccc(C2C3=C(CC(C)(C)CC3=O)Nc3ccccc3N2C(=O)C(F)(F)F)c1OC (centres undefined),i
CNC(=O)Cn1nc(-c2ccccc2)c2ccccc2c1=O,i
N#Cc1ccc(CSc2nnc(N3CCCCC3)n2-c2ccccc2)cc1,i
COc1ccc(NC(=O)Cn2nnc(-c3cccc(F)c3)n2)cc1S(=O)(=O)N1CCOCC1,i
Cc1ccc(S(=O)(=O)N2CCN(C(=O)CN(Cc3ccco3)Cc3ccco3)CC2)cc1C,i
CN(CCC(O)c1ccccc1)c1nccc(-c2cccnc2)n1 (centres undefined),28.2µM*
COC[C@@H]1CN(c2ncccn2)C[C@H]1C(=O)NCc1ccccn1,14.1µM*
COC(=O)c1c(NC(C)=O)c2cc(NC(C)CC(C)(C)O)cnc2n1CCC(C)C (centres undefined),20µM*
O=C(C1CCCC1)N1CC(c2nc(CCOCC3CCOCC3)no2)C1,i
CC1Cc2ccccc2N1C(=O)c1nn(C(C)C)c(=O)c2ccccc12 (centres undefined),i
COC(=O)[C@@H]1Cc2c([nH]c3ccccc23)[C@H]2C[C@@H](NCCNC(C)=O)C[C@@H](c3ccc(C)cc3)N21,28.2µM*
NCCCC(N)(C(=O)O)c1ccccc1 (centres undefined),i
Cc1ncsc1C(=O)NCc1cccnc1,i
CCOC(=O)C(C)Oc1ccc2c(-c3ccccc3)cc(=O)oc2c1 (centres undefined),i
CC(C)CCNC(=O)C(=O)NC1CCCCC1,i
COc1cccc([S+](=O)([O-])N2CCC3(CC2)CNC(=O)c2ccccc2O3)c1,i
CCn1ccc(C(=O)NCC2Cn3cccc3CN2Cc2ccccc2)n1 (centres undefined),28.2µM*
Nc1cccn2nc(C3CCC3)nc12,17.8µM*
CN1CC(=O)N(c2ccc(Cl)cc2)Cc2c1ncnc2N1CCOCC1,i
CC(=O)c1c(C)[nH]c(C(=O)C(C)OC(=O)c2cnccn2)c1C (centres undefined),i
Cc1noc(C)c1[S+](=O)([O-])N1CC(Oc2ccc(F)cc2F)C1,i
SMILES,KDM5B inh
O=C(NCc1cccs1)c1ccc(-c2ccccc2)cc1,i
Cc1nn(CC(O)COc2ccc(Oc3ccccc3)cc2)c(=O)c2ccccc12 (centres undefined),i
O=C(CCc1nnc2ccc(NCc3ccc4c(c3)OCO4)nn12)N1CCc2ccccc2C1,i
S=C(NCCc1ccccc1)Nc1ccc(Sc2ccc(Br)cc2)cc1,i
Cc1ccc(NC(=O)Nc2cccc(-c3ccc(N4CCOCC4)nn3)c2)cc1F,i
Cc1ncccc1C(=O)N1CCC2(CC1)CC(N(Cc1ccc(F)cc1)C1CC1)CCO2 (centres undefined),i
CCOc1ccc(CN(C)Cc2cc(=O)oc3cc(C)ccc23)cc1,i
CC1(C(=O)NC2CCC2)CN(Cc2ccccc2)Cc2ccc(N3CCOCC3)nc21 (centres undefined),35.5µM*
O=C(O)C(Br)Cc1ccc(Cl)cc1 (centres undefined),i
O=C(COC(=O)c1cc(=O)c2ccccc2o1)Nc1cccc(Br)c1,i
Cc1cc(C)cc(NCc2ccccc2CO)c1,i
CCCCCOC(=O)CSc1nc2c(c(=O)[nH]c(=O)n2C)n1Cc1ccc(C)cc1,i
Cc1cc(NC(=O)NCC(c2ccco2)N(C)C)no1 (centres undefined),i
COc1ccc(-c2noc(-c3nc(-c4ccccc4F)no3)n2)cc1OC,i
O=C(CCCn1c(=O)oc2ccccc21)Nc1ccc(-c2nnc3n2CCCCC3)cc1,i
CC(=O)Nc1cccc(Oc2ccc3nnc(-c4ccc(Br)cc4)n3n2)c1,i
CCc1cccc(Nc2nc3c(S(=O)(=O)c4ccccc4)nnn3c3ccsc23)c1,i
O=C1NCC(c2ccc(Cl)cc2)Cc2[nH]c(-c3ccc(O)cc3)nc21 (centres undefined),25.1µM*
Cc1ccc(C(=O)NC2CCN(c3cnn(CC4CC4)c(=O)c3)CC2)cc1C,i
COc1cccc(-c2nc3cnccn3c2NCCC(=O)N2CCN(C)CC2)c1,28.2µM*
O=C(Nc1nnc(-c2ccc(F)cc2)s1)C(=O)c1c[nH]c2ccccc12,i
Cc1cccc(C)c1N1CCN(C(=O)c2ccc3c(c2)OCO3)CC1,i
COc1ccccc1N1CCCc2ncc(C(=O)Nc3ccccc3C)cc21,i
O=[S+]1([O-])NC2(CCN(CC3CCCCC3)CC2)CNc2ccccc21,i
CC(=O)Nc1ccc(S(=O)(=O)N[C@H]2CO[C@H]3[C@@H]2OC[C@@H]3Nc2nccc(C(C)(C)C)n2)cc1,i
SMILES,KDM5B inh
CC(C)C(=O)N1CCN(c2nc3c([nH]2)c(=O)n(C)c(=O)n3C)CC1,i
CC(NC(=O)c1[nH]c2ccccc2c1Cl)c1ccc(F)cc1 (centres undefined),i
COC1C(=O)N(C2CCN(C(=O)c3cnc(C)cn3)CC2)C12CCOCC2 (centres undefined),i
COCCN1CCCC2(CCN(C(=O)c3ccccc3)C2)C1 (centres undefined),i
CCOc1cccc(CNC(=O)CCC2CCN(S(=O)(=O)c3ccccc3)CC2)c1,i
O=C(NC1CCCC1)N1CCCN(c2nc3ncccc3o2)CC1,28.2µM*
COc1ccc(Nc2nccc(-c3ccc(C#N)cc3)n2)cc1,i
Cc1ccc2c(CN3CCN(c4ccccc4)CC3)cc(=O)oc2c1C,i
COc1ccc(NC(=O)O[C@@H]2CO[C@H]3[C@@H]2OC[C@@H]3NC(=O)c2ccc(OC)cc2)cc1,i
Cc1ccc(NC(=O)Cc2nn(C)c(=O)c3ccccc23)cc1,i
COc1cccc([S+](=O)([O-])N2CCC3(C2)OC(=O)Nc2cnccc23)c1 (centres undefined),i
Cc1c(C(=O)COC(=O)CCCNS(=O)(=O)c2cccs2)oc2ccccc12,i
CCN(C(=O)CCC(=O)N1CCc2nc3cc(-c4ccc(OC)cc4)[nH]n3c(=O)c2C1)c1ccccc1,7.08µM*
CC(C)CC(NS(C)(=O)=O)C(=O)O (centres undefined),i
Cc1ccc(C#N)c(NCc2cccnc2N2CCN(c3ccccn3)CC2)n1,28.2µM*
N#Cc1ccc(CN2CCC3(CC2)CNc2ccccc2[S+](=O)([O-])N3)cc1,i
COC(=O)CO[C@@H]1CO[C@H]2[C@@H]1OC[C@@H]2NC(=S)Nc1cc(C)cc(C)c1,28.2µM*
CCc1cccc(NC(=O)N2CCc3c(c4cc(F)ccc4n3C)C2)c1,25.1µM*
COc1ccc(OC)c(NS(=O)(=O)c2ccc3c(c2)CCCN3C(=O)C2CCC2)c1,i
COCCNC(=O)c1cn2ccnc(-c3ccc(C)cc3)c2n1,i
O=C(c1cnn2ncccc12)N1CCOCC1,i
Cn1c(CNC(=O)CC2CCN(S(C)(=O)=O)C2)nc2ccccc21 (centres undefined),i
COCCCNC(=O)c1ccc(Cn2ccn3nc4c(c3c2=O)CCCC4)cc1,i
Cc1ccccc1-c1noc(-c2ccc(NC(C)c3cnn(C)c3)nc2)n1 (centres undefined),28.2µM*
Cc1ccc(Cl)cc1N1CCN(C(=O)CCNS(=O)(=O)c2ccc3[nH]c(=O)ccc3c2)CC1,i

# Bioassay records: PubChem, National Center for Advancing Translational Sciences (NCATS)
